High-throughput results (PubChem BioAssay)
HCMV inh: blocks human cytomegalovirus replication | HFF cells, HCMV-luciferase reporter, 72 h; active compounds read low | activity change, negative = inhibition, % at 57.5 µM | 410,000 tested, 4.5% active; in the data active = activity change below about -60%; inconclusive = no clear call, values can overlap the other calls; inactive = above about -39%; also: % is scaled to controls: 0 for no effect and ±100 for the full control effect
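Screen run at 2 compound doses on HFFs infected with reporter HCMV, MOI 1 PFU/cell. Luciferase activity from cell lysates at 72 h post infection gave inhibition relative to buffer-only and Salinomycin wells.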
Marburg entry inh: Marburg virus entry inhibition; 300,000 tested, 1.8% active; Marburg virus pseudotyped entry inhibition, cell reporter; Potency, µM (highest dose often 37.8 µM), for the others: top-dose activity change, negative = inhibition, most hits filed as inhibitors; calls by dose curve; tested in HEK293 cells; also: potency is read from the fitted curve at half-maximal effect; % is scaled to controls: 0 for no effect and ±100 for the full control effect
SARS PLP yeast: SARS-CoV PLP inhibition in yeast. 330,000 tested, 0.19% active. Potency, µM (highest dose often 32.9 µM), without a hit: at the top dose activity, positive = growth rescue, actives largely listed as activators. AID 485353. S. cerevisiae expressing SARS-CoV PLpro, growth rescue; calls by dose curve; also: potency is read from the fitted curve at half-maximal effect; 0% is about no effect; nearly all actives have a fitted effect of over 55% in size
Lassa entry inh: inhibitors of Lassa virus binding or cell entry; Lassa virus pseudotype entry inhibition, cell reporter; Potency, µM (doses to about 37.9 µM), without a hit: at the highest dose activity change, negative = inhibition, hits mostly inhibitors; 300,000 tested, 1.2% active; AID 540256; calls by dose curve; tested in HEK293 cells; also: potency is read from the fitted curve at half-maximal effect; % is scaled to controls: 0 for no effect and ±100 for the full control effect; nearly all actives have a fitted effect of over 50% in size
FMDV inh: antivirals against foot and mouth disease virus; FMDV antiviral cell-based qHTS; Potency, µM (titrated, usually from 57.9 µM), without a hit: at the highest dose activity change, negative = inhibition, most hits filed as inhibitors; 410,000 tested, 1.2% active; calls by dose curve; tested in HEK293T cells; also: read-out not given here; potency is read from the fitted curve at half-maximal effect; % is scaled to controls: 0 for no effect and ±100 for the full control effect; nearly all actives have a fitted effect of over 45% in size
HCV inhibitor: HCV inhibition; 340,000 tested, 3.4% active; Huh7.5.1 HCVcc-Cre infection, luciferase reporter, 44 h; AID 651820; Potency, µM (series often up to 41.8 µM), inactives show at the top dose activity change, negative = inhibition, most hits filed as inhibitors; active = well fitted inhibition curve with a large enough effect; inconclusive = small, poorly fitted or top-dose-only effect, or another doubt; inactive = no such curve, though single readings can be large or run the other way; also: potency is read from the fitted curve at half-maximal effect; % is scaled to controls: 0 for no effect and ±100 for the full control effect
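A cell-based infection assay in which seeded cells (1,000 per well) receive test compound after 4 h, are inoculated with HCVcc-Cre at approximately 0.5 moi, and are incubated 44 h before luminescence detection.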
The depositor's hits bear a star; [ ] = remark or other dose. In the library only some 8% were active in any assay of this set; here they are far more common.

What do the screens show for `CCOc1c(Cl)cc(CNCCc2c[nH]c3ccccc23)cc1OC`?
HCMV inh: 10; SARS PLP yeast: -1%; FMDV inh: -19%; HCV inhibitor: 22µM*

How did COCCCNC(=O)c1csc([C@@H]2C[C@H](O)[C@@H](CO)O2)n1 do in these assays?
HCMV inh: 1; FMDV inh: -7%

What do the screens show for `N#Cc1ccc(-c2cccnc2)nc1SCc1ccc(Cl)c(Cl)c1`?
HCMV inh: -36; Marburg entry inh: -1%; SARS PLP yeast: inconclusive; Lassa entry inh: 0%; FMDV inh: -26%; HCV inhibitor: 11µM*

How did CCOc1ccc(NC(=O)Cn2cc(C(=O)c3ccc(CC)cc3)c(=O)c3ccc(C)nc32)cc1 do in these assays?
HCMV inh: -1; Lassa entry inh: 4%[46.1 µM]; FMDV inh: -19%

Results for C=CCSc1nnc(N2C(=O)C(O)=C(C(=O)c3ccco3)C2c2ccccc2F)s1 (stereo not drawn) ?
HCMV inh: 31; SARS PLP yeast: -2%; FMDV inh: 10%; HCV inhibitor: 28%

Results for O=C(/C=C/c1cccc(C(F)(F)F)c1)NNC(=O)c1ccncc1 ?
HCMV inh: -76*; Marburg entry inh: -2%[46.1 µM]; SARS PLP yeast: -2%; Lassa entry inh: 6%; FMDV inh: -18%; HCV inhibitor: inconclusive

Results for Cc1nc2ccccc2nc1CN1CCOc2ccc(CN3CCc4sccc4C3)cc2C1 ?
FMDV inh: -8%

What do the screens show for `O=C(C1CCCCC1)N1CCN(S(=O)(=O)c2ccc(Br)cc2)CC1`?
HCMV inh: -9; Marburg entry inh: inconclusive; SARS PLP yeast: 2%; Lassa entry inh: 18µM*; FMDV inh: inconclusive; HCV inhibitor: -6%

How did O=c1cc(-c2ccc(F)cc2F)[nH]c2ccccc12 do in these assays?
Marburg entry inh: 5%; SARS PLP yeast: 17%; Lassa entry inh: 1%; HCV inhibitor: 1%[8.37 µM]

What do the screens show for `c1ccc(N2CCN(c3ncnc4sc5c(c34)CCC5)CC2)cc1`?
HCMV inh: -76*; Marburg entry inh: inconclusive; SARS PLP yeast: -2%; Lassa entry inh: -14%; FMDV inh: -23%; HCV inhibitor: 10µM*

How did COc1ccc(CCn2c(N)c(C(=O)NCc3ccco3)c3nc4ccccc4nc32)cc1OC do in these assays?
Marburg entry inh: inconclusive; SARS PLP yeast: 1%; Lassa entry inh: inconclusive; HCV inhibitor: inconclusive

What do the screens show for `CCOC(=O)C1(C)CCCN(C(=O)c2cc(C#N)cs2)C1` (stereo not drawn)?
HCMV inh: -5; FMDV inh: -12%

Results for CCOc1cc(CNCCc2c[nH]c3ccccc23)cc(Cl)c1OCC ?
HCMV inh: -63*; Marburg entry inh: inconclusive; SARS PLP yeast: -16%; Lassa entry inh: -19%; FMDV inh: -3%; HCV inhibitor: inconclusive

Results for Cc1ccc(OCC(=O)NNC(=O)Nc2ccc(Cl)cc2)c(Br)c1 ?
HCMV inh: -28; Marburg entry inh: inconclusive; Lassa entry inh: -4%[46.1 µM]; FMDV inh: 4%; HCV inhibitor: -2%

Results for CCCCC[C@@H]1[C@@H]2C(=C(OCC)C[C@@H]3C(=O)N(c4ccccc4)C(=O)[C@H]23)[C@H](c2ccccc2)N1S(=O)(=O)c1ccc(C)cc1 ?
HCMV inh: -23; FMDV inh: 10%

What do the screens show for `CCOC(=O)c1c(NC(=O)c2nn(C)cc2[N+](=O)[O-])sc(C)c1C`?
HCMV inh: 66; Marburg entry inh: 6%[46.1 µM]; SARS PLP yeast: 0%; Lassa entry inh: 11%; FMDV inh: 6%; HCV inhibitor: 3.5µM*

What do the screens show for `CC(C)Cn1c(N)c(C(=O)COC(=O)[C@H](C)NC(=O)c2ccccc2Cl)c(=O)n(C)c1=O`?
HCMV inh: -23; Marburg entry inh: -2%; SARS PLP yeast: -3%; Lassa entry inh: -14%[46.1 µM]; FMDV inh: -9%; HCV inhibitor: 3%

What do the screens show for `CCc1nc2ccc(C(=O)N3CCN(S(=O)(=O)CC)CC3)cn2c1N(CCC(C)C)CCN(C)C`?
HCMV inh: 17; FMDV inh: 4%

How did CCCCn1c(N)c(C(=O)OCCOC)c2nc3ccccc3nc21 do in these assays?
HCMV inh: -3; Marburg entry inh: 13%[46.1 µM]; SARS PLP yeast: 1%; Lassa entry inh: -12%; FMDV inh: -1%; HCV inhibitor: 7%

How did O=S(=O)(Nc1ccc(Cc2ccncc2)cc1)c1ccc(Cl)s1 do in these assays?
HCMV inh: 26; Marburg entry inh: inconclusive; SARS PLP yeast: -3%; Lassa entry inh: -7%; FMDV inh: -20%; HCV inhibitor: 0%

Results for COCCN1C=C(C(=O)OC)C(c2cc(Br)c(OC)c(OC)c2)C(C(=O)OC)=C1 ?
HCMV inh: 42; Marburg entry inh: -23%; SARS PLP yeast: 0%; Lassa entry inh: 11µM*; FMDV inh: -25%; HCV inhibitor: -25%

How did CN1C/C(=C/c2ccccc2[N+](=O)[O-])C(=O)/C(=C\c2ccccc2[N+](=O)[O-])C1 do in these assays?
HCMV inh: 17; Marburg entry inh: 3.2µM*; Lassa entry inh: 8.9µM*; FMDV inh: 18µM*; HCV inhibitor: inconclusive

What do the screens show for `C(=NN1CCCCCC1)c1c[nH]c2ccccc12`?
HCMV inh: 6; Marburg entry inh: 6%[46.1 µM]; Lassa entry inh: 4%[46.1 µM]; FMDV inh: 33%; HCV inhibitor: 11%

Results for C#CCN(C[C@@H]1[C@@H](OC(=O)NCc2ccccc2F)[C@@H](OC(=O)NCc2ccccc2F)Cn2c(=O)ccc(=O)n21)S(=O)(=O)c1ccc(C)cc1 ?
HCMV inh: -100*; FMDV inh: 14µM*

Results for COc1ccccc1N1CCN(S(=O)(=O)c2ccc(-c3cc(C(F)(F)F)on3)s2)CC1 ?
HCMV inh: -38; Lassa entry inh: 0%[46.1 µM]; FMDV inh: 0.89µM*

How did O=C(Nc1ncc(Cc2cccc([N+](=O)[O-])c2)s1)c1ccco1 do in these assays?
HCMV inh: -72*; SARS PLP yeast: 0%; FMDV inh: 7%; HCV inhibitor: inconclusive

What do the screens show for `NCCCCCc1nnc(SCc2ccccc2Cl)o1`?
HCMV inh: -76*; Marburg entry inh: inconclusive; SARS PLP yeast: 0%; Lassa entry inh: inconclusive; FMDV inh: inconclusive; HCV inhibitor: -20%

What do the screens show for `COc1ccc(C(=O)C(Nc2ccccc2)C(=O)Nc2ccc3ccccc3c2)cc1` (stereo not drawn)?
HCMV inh: 51

What do the screens show for `O=C(NCCN1CCOCC1)c1ccncc1`?
HCMV inh: 18; Marburg entry inh: -3%; SARS PLP yeast: 2%; Lassa entry inh: inconclusive; FMDV inh: -12%; HCV inhibitor: 18%

What do the screens show for `CCCOc1ccc(CNC(=O)c2cc3ccccn3n2)cc1`?
HCMV inh: 82; Lassa entry inh: inconclusive; FMDV inh: 28%
